# Measured values reported in PubChem BioAssay AID2240 (Broad Institute, 2010).
# Out of some 37,000 compounds screened, about 100 (0.27%) were called active. The entries come from a sample that favours actives as a whole. A number with no mark means an inactive call. No stated cut-off is given here; in the data, active means inhibition above about 85%; inconclusive means no clear call, values can overlap the other calls; inactive means below about 68%.
# Test: inhibitors of MITF, primary screen, MITF inhibitor project, cell-based, luminescence (AID 2240);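 further: human melanocyte line stably carrying TRPM1 promoter luciferase reporter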
# Conditions: TRPM1 promoter luciferase, 24 h, hits give high values, concentration not given here
row,SMILES,inhibition
1,COc1ccccc1NC(=O)C1=C(C)Nc2nnnn2C1c1ccccc1OCc1ccccc1 (stereo unspecified),41.2%
2,COc1ccc(NC(=O)N(C)C[C@H]2Oc3ccc(NS(=O)(=O)c4cccs4)cc3C(=O)N([C@@H](C)CO)C[C@H]2C)cc1,-5.79%
3,COc1ccc(NC(=O)CN(C)S(=O)(=O)c2ccccc2)cc1OC,-9.83%
4,Oc1c(Cl)cc(Cl)c(Cl)c1Cc1c(O)c(Cl)cc(Cl)c1Cl,93.7% (active)
5,COc1ccc(S(=O)(=O)Nc2ccc3c(c2)CC(=O)N([C@@H](C)CO)C[C@@H](C)[C@@H](CN(C)C)O3)cc1,-7.94%
6,O=C(NCCN1CCCCC1)Nc1cccc2ccccc12,5.31%
7,Cc1noc(C)c1NC(=O)Nc1cccc2c1O[C@@H](CN(C)Cc1ccc(C(F)(F)F)cc1)[C@@H](C)CN([C@@H](C)CO)C2=O,1.59%
8,C[C@H]1CN([C@@H](C)CO)C(=O)Cc2cc(NS(=O)(=O)c3cccs3)ccc2O[C@@H]1CN(C)S(=O)(=O)c1cn(C)cn1,-7.83%
9,CCCN1C(=O)C(NS(=O)(=O)c2ccc(N)cc2)(C(F)(F)F)C(C(=O)OC)=C1C (stereo unspecified),5.23%
10,CC1OC(OC2C(OC3C(O[C@H]4CC[C@@]5(C)C(CC[C@]6(C)C5CC=C5[C@@H]7CC(C)(C)C[C@@H](O)[C@]7(C)CC[C@]56C)C4(C)C)OC(C(=O)O)C(O)C3O)OC(CO)C(O)C2O)C(O)C(O)C1O (stereo partly specified),-6.6%
11,COc1ccc(CN(C)C[C@H]2Oc3ccc(NC(=O)CCN4CCOCC4)cc3C(=O)N([C@@H](C)CO)C[C@H]2C)cc1,9.34%
12,C[C@@H]1CN([C@@H](C)CO)C(=O)c2cc(NC(=O)Nc3cccc4ccccc34)ccc2O[C@H]1CN(C)Cc1ccc(Cl)c(Cl)c1,18.2%
13,C[C@H](CO)N1C[C@H](C)[C@H](CN(C)Cc2ccncc2)Oc2ccc(NS(=O)(=O)c3ccc(F)cc3)cc2CC1=O,-14.1%
14,O=C(CN1CCOCC1)Nc1sc2c(c1C(=O)Nc1ccc(Br)cc1)CCC2,53%
15,Cc1ccc2oc3c(c(=O)c2c1)C(c1ccc([N+](=O)[O-])cc1)N(CCCN1CCOCC1)C3=O (stereo unspecified),-26.1%
16,O=C(NCc1ccco1)c1cc(-c2cccnc2)nc2ccc(Cl)cc12,-14.7%

row,SMILES,inhibition
1,COc1ccc(NC(=O)Nc2ccc3c(c2)CC(=O)N([C@@H](C)CO)C[C@@H](C)[C@@H](CN(C)Cc2ccc(C(F)(F)F)cc2)O3)cc1,40.7%
2,C[C@@H]1CN([C@@H](C)CO)C(=O)c2cccc(NS(=O)(=O)c3cn(C)cn3)c2O[C@H]1CN(C)Cc1ccc(Cl)c(Cl)c1,-17%
3,Cc1ccc(-n2c(SCC(=O)Nc3cccc(C)c3C)nc3ccccc3c2=O)cc1,14.3%
4,C[C@H](CO)N1C[C@H](C)[C@H](CN(C)Cc2ccc(-c3ccccc3)cc2)Oc2ccc(NS(=O)(=O)c3ccccc3)cc2C1=O,0.813%
5,C[C@@H]1CN([C@@H](C)CO)C(=O)c2cc(NC(=O)C3CCCCC3)ccc2O[C@@H]1CN(C)Cc1ccc(C(=O)O)cc1,1.31%
6,C[C@H]1CN([C@@H](C)CO)C(=O)Cc2cc(NC(=O)C3CC3)ccc2O[C@H]1CN(C)C(=O)Nc1ccc(C(F)(F)F)cc1,-4.89%
7,O=C(Oc1ccc(Br)cc1)c1ccco1,16.8%
8,Cc1ccc(-c2nnc(SCC(=O)Nc3ccccc3OC(F)F)o2)cc1,-24.6%
9,O=C(CN1CCOCC1)Nc1ccc(NC(=O)CN2CCOCC2)c(Cl)c1,-25.8%
10,COc1ccc(S(=O)(=O)Nc2ccc3c(c2)CC(=O)N([C@H](C)CO)C[C@H](C)[C@H](CN(C)C(=O)Nc2ccccc2)O3)cc1,-16.9%
11,O=C(CCCN1C(=O)c2ccccc2C1=O)Nc1cccc2c1CCCC2,-8.57%
12,CS(=O)(=O)N(CC(=O)Nc1ccc(Br)cc1)c1cc(Cl)c(Cl)cc1Cl,-6.97%
13,C[C@@H]1CCCCO[C@@H](CN(C)Cc2ccncc2)[C@@H](C)CN([C@H](C)CO)C(=O)c2cc(NS(=O)(=O)c3cccs3)ccc2O1,-6.77%
14,C[C@H]1CN([C@@H](C)CO)C(=O)Cc2cc(NC(=O)NC3CCCCC3)ccc2O[C@H]1CN(C)S(=O)(=O)c1cccs1,6.16%
15,C[C@@H]1CCCCO[C@@H](CN(C)C(=O)Nc2cccc3ccccc23)[C@@H](C)CN([C@H](C)CO)C(=O)c2cc(NS(C)(=O)=O)ccc2O1,-18.2%
